Assay results from PubChem BioAssay (NCATS).
Records with an inconclusive call do not appear. A call without a number means that no potency is given here. Activity calls are given as the source filed them. Unless noted, calls come from the whole dose curve; as a rule, active = well fitted curve in the direction sought with a large enough effect; inconclusive = small, poorly fitted or top-dose-only effect, or another doubt; inactive = no such curve, though single readings can be large; an effect the other way counts as inactive or inconclusive.

Tests used:
[1] = molecular target: ATP-dependent 6-phosphofructokinase (Trypanosoma brucei brucei) (UniProt O15648); assay: qHTS Assay to Find Inhibitors of T. brucei phosphofructokinase: hit validation (AID 492961);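 note: luminescence reports ADP formed as PFK phosphorylates fructose-6-phosphate with ATP; series mostly up to about 51 µM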
Outline: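 ADP-Glo luminescence read-out of ADP formed by 1.25 nM PFK from 0.1 mM ATP and 0.5 mM F6P (TEA pH 8.0, 45 min, RT). Compounds titrated; activity normalized to no-enzyme and full-enzyme controls.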

[2] = molecular target: Ubiquitin carboxyl-terminal hydrolase 1 (Homo sapiens) (UniProt O94782); assay: Inhibitors of USP1/UAF1: Pilot qHTS (AID 504865); note: nearly all actives have a fitted effect of over 35% in size; note: potency is the fitted concentration of half-maximal effect
Outline: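 Deubiquitinase activity followed as kinetic rhodamine fluorescence release from 150 nM Ub-Rho. 1 nM USP1/UAF1 with compound, after 15 min room-temperature preincubation, in HEPES pH 7.8 buffer containing TCEP, EDTA, BSA and Tween-20.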

[3] = molecular target: Estrogen receptor (Homo sapiens) (UniProt P03372); assay: qHTS assay for small molecule antagonists of estrogen receptor alpha signaling (AID 588513; active = well fitted curve in the direction sought with a large enough effect in the signal ratio, with a control signal flat, not every such curve was filed as active; the % refers to the signal ratio)
Outline: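 Antagonist mode: inhibition of 0.5 nM 17-beta-estradiol-driven beta-lactamase reporter in HEK 293 ER-alpha-UAS-bla cells, 18 h at 37C, CCF4 readout after 2 h at RT. Normalised to estradiol and DMSO; titration fitted to Hill.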

[4] = molecular target: Estrogen receptor (Homo sapiens) (UniProt P03372); assay: qHTS assay for small molecule agonists of estrogen receptor alpha signaling (AID 588514; calls by dose curve; note: nearly all actives have a fitted effect of over 70% in size)
Outline: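 ER-alpha-UAS-bla GripTite HEK 293 cells in medium with 2% charcoal/dextran-treated FBS were treated with compound titrations at 37 C for 18 hrs; beta-lactamase reporter read by CCF4 fluorescence after 2 hrs at RT.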

[5] = molecular target: DNA dC->dU-editing enzyme APOBEC-3G (Homo sapiens) (UniProt Q9HC16); assay: qHTS for inhibitors of Vif-A3G interactions: Validation (AID 588379)
Outline: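 HeLa cells stably expressing Vif and A3G-eYFP, 700 cells/well, incubated overnight at 37 deg C, then exposed to compound overnight at 37 deg C. Inhibition of Vif-mediated degradation read as increased yellow fluorescence (Ex 488/Em 500-530) by laser-scanning cytometry.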

ATP-dependent 6-phosphofructokinase (Trypanosoma brucei brucei), sequence (O15648 whole entry, looked up): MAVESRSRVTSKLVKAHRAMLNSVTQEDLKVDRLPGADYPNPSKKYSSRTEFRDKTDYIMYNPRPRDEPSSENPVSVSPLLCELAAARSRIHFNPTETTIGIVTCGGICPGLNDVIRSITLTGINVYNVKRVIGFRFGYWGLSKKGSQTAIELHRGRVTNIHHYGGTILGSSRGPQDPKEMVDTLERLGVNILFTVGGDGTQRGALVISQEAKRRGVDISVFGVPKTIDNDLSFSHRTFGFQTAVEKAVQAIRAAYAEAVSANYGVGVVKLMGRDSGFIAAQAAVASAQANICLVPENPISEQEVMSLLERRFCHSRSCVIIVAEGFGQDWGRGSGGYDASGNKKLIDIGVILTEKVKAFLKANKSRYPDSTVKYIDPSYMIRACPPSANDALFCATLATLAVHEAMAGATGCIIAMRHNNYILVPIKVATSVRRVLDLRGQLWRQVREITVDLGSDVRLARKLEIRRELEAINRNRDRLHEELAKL
Estrogen receptor (Homo sapiens), sequence (P03372 whole entry, looked up): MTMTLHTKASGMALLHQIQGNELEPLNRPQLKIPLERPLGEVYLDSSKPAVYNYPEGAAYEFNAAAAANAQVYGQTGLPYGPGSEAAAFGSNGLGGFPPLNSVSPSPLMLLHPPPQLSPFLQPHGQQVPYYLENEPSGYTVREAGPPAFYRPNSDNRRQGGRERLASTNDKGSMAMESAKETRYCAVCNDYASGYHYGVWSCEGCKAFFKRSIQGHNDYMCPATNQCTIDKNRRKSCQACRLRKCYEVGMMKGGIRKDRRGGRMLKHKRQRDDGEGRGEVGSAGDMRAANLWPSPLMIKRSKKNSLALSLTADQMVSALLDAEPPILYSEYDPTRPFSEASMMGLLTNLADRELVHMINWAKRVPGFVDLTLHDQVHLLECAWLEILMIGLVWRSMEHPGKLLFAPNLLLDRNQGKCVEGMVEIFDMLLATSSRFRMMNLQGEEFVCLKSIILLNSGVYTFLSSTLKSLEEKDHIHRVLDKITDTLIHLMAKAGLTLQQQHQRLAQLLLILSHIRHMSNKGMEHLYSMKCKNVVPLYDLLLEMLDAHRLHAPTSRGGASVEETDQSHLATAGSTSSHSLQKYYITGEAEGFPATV
Ubiquitin carboxyl-terminal hydrolase 1 (Homo sapiens), sequence (O94782 whole entry, looked up): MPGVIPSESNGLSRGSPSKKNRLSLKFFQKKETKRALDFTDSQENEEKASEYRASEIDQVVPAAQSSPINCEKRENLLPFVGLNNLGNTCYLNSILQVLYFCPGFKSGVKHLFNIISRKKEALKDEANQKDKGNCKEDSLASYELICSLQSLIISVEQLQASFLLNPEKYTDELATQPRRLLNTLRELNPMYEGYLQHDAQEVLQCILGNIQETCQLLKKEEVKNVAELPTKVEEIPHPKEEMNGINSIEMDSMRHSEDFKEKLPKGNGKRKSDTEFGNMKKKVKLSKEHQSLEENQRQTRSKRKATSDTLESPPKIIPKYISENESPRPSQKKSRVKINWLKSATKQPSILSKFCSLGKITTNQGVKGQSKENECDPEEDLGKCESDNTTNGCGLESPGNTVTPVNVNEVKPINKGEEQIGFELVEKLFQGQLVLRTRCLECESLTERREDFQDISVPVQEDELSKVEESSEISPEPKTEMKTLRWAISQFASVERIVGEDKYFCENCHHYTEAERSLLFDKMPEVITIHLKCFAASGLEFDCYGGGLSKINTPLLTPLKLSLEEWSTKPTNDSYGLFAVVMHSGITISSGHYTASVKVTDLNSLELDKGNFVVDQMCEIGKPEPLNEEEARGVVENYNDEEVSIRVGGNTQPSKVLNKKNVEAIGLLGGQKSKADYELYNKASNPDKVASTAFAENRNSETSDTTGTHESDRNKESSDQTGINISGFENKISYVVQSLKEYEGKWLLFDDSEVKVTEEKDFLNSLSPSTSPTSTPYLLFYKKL
DNA dC->dU-editing enzyme APOBEC-3G (Homo sapiens), sequence (Q9HC16 whole entry, looked up): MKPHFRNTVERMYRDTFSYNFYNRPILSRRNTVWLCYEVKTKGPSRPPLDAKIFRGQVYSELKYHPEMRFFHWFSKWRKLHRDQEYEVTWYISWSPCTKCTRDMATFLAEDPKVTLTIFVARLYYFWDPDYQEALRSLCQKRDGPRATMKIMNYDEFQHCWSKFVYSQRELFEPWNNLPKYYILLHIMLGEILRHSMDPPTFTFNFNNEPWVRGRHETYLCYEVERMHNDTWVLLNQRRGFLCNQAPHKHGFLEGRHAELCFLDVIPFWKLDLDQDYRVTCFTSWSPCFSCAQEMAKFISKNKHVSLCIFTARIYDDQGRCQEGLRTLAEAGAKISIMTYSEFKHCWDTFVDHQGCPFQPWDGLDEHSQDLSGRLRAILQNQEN

Cc1c(C(=O)NCCO)[n+](=O)c2ccccc2n1[O-]
outcome [1]: inactive | Potency [2]: inactive

CCOc1cc(NC(C)=O)ccc1C(=O)OC
outcome [1]: inactive | Potency [2]: inactive

CN(C/C=C/C#CC(C)(C)C)Cc1cccc2ccccc12
outcome [1]: inactive

O[C@@H]1CO[C@H]2[C@@H]1OC[C@@H]2O
outcome [1]: inactive | Potency [2]: inactive

O=S1(=O)OC(c2ccc(O)cc2)(c2ccc(O)cc2)c2ccccc21
outcome [1]: inactive

COc1ccccc1OC(=O)Oc1ccccc1OC
outcome [1]: inactive

CC[N+](C)(CC)CCOC(=O)C1c2ccccc2Oc2ccccc21
outcome [1]: inactive | Potency [2]: inactive

O=C1CC[C@@H](C(=O)O)N1
outcome [1]: inactive | Potency [2]: inactive

CCCCCCCCCCC(CO)CCCCCCCC (stereo unspecified)
outcome [1]: inactive

NS(=O)(=O)c1cc(-c2nn[nH]n2)c(NCc2cccs2)cc1Cl
outcome [1]: inactive | Potency [2]: inactive

O=C(c1ccccc1)C(O)c1ccccc1 (stereo unspecified)
outcome [1]: inactive | Potency [2]: inactive

COc1ccc(C(=O)N2CCN(CC(=O)N3CCOCC3)CC2)cc1
outcome [1]: inactive | Potency [2]: inactive

OCc1ccc(Cl)cc1Cl
outcome [1]: inactive | Potency [2]: inactive

NC(=O)CCCCC1CCSS1 (stereo unspecified)
outcome [1]: inactive | Potency [2]: inactive

CC(C)CCOC(=O)c1ccc(N(C)C)cc1
outcome [1]: inactive

CNCc1ccccc1
outcome [1]: inactive | Potency [2]: inactive

O=C(/C=C/c1ccccc1)OCc1ccccc1
outcome [1]: inactive

Nc1ccncc1N
outcome [1]: inactive | Potency [2]: inactive

CCc1nnc(NS(=O)(=O)c2ccc(N)cc2)s1
outcome [1]: inactive | Potency [2]: inactive

COC(=O)c1cccnc1
outcome [1]: inactive | Potency [2]: inactive

CCN(CC)CC1CCCCN1CC(=O)N1c2ccccc2C(=O)Nc2cccnc21 (stereo unspecified)
outcome [1]: inactive | Potency [2]: inactive

Cc1cccc(C(=O)O)c1O
outcome [1]: inactive | Potency [2]: inactive

Cc1ccsc1C(=CCCN1CCC[C@@H](C(=O)O)C1)c1sccc1C
outcome [1]: inactive | Potency [2]: inactive

Cc1cc(O)cc(C)c1Cl
outcome [1]: inactive | Potency [2]: inactive

COc1cc(O)cc(O)c1
outcome [1]: inactive | Potency [2]: inactive

CCCOC(=O)c1ccc(N)cc1
outcome [1]: inactive | Potency [2]: inactive

O=C(O)c1ccc[n+]([O-])c1
outcome [1]: inactive | Potency [2]: inactive

N[C@@H](Cc1ccc(O)cc1)C(=O)O
outcome [1]: inactive | Potency [2]: inactive

CC(=O)N(CC(O)CO)c1c(I)c(C(=O)NCC(O)CO)c(I)c(C(=O)NCC(O)CO)c1I (stereo unspecified)
outcome [1]: inactive | Potency [2]: inactive

CCS(=O)(=O)CCn1c([N+](=O)[O-])cnc1C
outcome [1]: inactive | Potency [2]: inactive

Cc1c(Cn2ccnc2)c2ccccc2n1CCC(=O)O
outcome [1]: inactive | Potency [2]: inactive

CC(N)CCCC(C)(C)O (stereo unspecified)
outcome [1]: inactive | Potency [2]: inactive

CCOc1ccc(C(=O)OCCN(CC)CC)cc1
outcome [1]: inactive | Potency [2]: inactive

CC(C)CCCC(C)CCCC(C)CCCCC(C)CCCC(C)CCCC(C)C (stereo unspecified)
outcome [1]: inactive | Potency [2]: inactive

Cc1[nH]c(C)c(Cl)c(=O)c1Cl
outcome [1]: inactive | Potency [2]: inactive

NC(N)=NCCN1CCCCCCC1
outcome [1]: inactive | Potency [2]: inactive

CCCCC1(COC(=O)CCC(=O)O)C(=O)N(c2ccccc2)N(c2ccccc2)C1=O
outcome [1]: inactive | Potency [2]: inactive

O=C(O)c1cc(=O)c2ccccc2o1
outcome [1]: inactive | Potency [2]: inactive

CC(CSC(=O)c1ccccc1)C(=O)N1C[C@@H](Sc2ccccc2)C[C@H]1C(=O)O (stereo partly specified)
outcome [1]: inactive | Potency [2]: inactive

O=C1c2ccccc2C(=O)C1c1ccc(Br)cc1
outcome [1]: inactive | Potency [2]: inactive

CC(O)CCCCn1c(=O)c2c(ncn2C)n(C)c1=O (stereo unspecified)
outcome [1]: inactive | Potency [2]: inactive

C[C@@H]1CCC[C@H](C)N1
outcome [1]: inactive | Potency [2]: inactive

NC(N)=NS(=O)(=O)c1ccc(N)cc1
outcome [1]: inactive | Potency [2]: inactive

O=C(O)CNC(=O)c1ccccc1I
outcome [1]: inactive | Potency [2]: inactive

COc1cc(C(=O)NCCCCCC(=O)O)cc(OC)c1OC
outcome [1]: inactive | Potency [2]: inactive

NNC(=O)CP(=O)(c1ccccc1)c1ccccc1
outcome [1]: inactive | Potency [2]: inactive

O=C(Cn1ccnc1[N+](=O)[O-])NCc1ccccc1
outcome [1]: inactive | Potency [2]: inactive

O=c1[nH]c2cc(C(F)(F)F)c(N3CCOCC3)cc2n(CP(=O)(O)O)c1=O
outcome [1]: inactive | Potency [2]: inactive

CCCNC(C)(C)COC(=O)c1ccccc1
outcome [1]: inactive | Potency [2]: inactive

CCCCCCCCCCCCCCCCC(C(=O)O)C(O)(CC(=O)O)C(=O)O (stereo unspecified)
outcome [1]: inactive | Potency [2]: 22.4 µM (active)

CCCCCC(N)=O
outcome [1]: inactive | Potency [2]: inactive

Cc1ccccc1N=Nc1ccc(N=Nc2c(O)ccc3ccccc23)c(C)c1
outcome [1]: inactive | Potency [2]: inactive

CCN(CC)S(=O)(=O)c1ccc(C(=O)O)cc1
outcome [1]: inactive | Potency [2]: inactive

NC(=O)NS(=O)(=O)c1ccc(N)cc1
outcome [1]: inactive | Potency [2]: inactive

CCCCCCCCCCCCCCCCN
outcome [1]: inactive | Potency [2]: inactive

CCOC(=O)c1cccnc1
outcome [1]: inactive | Potency [2]: inactive

CCN(CC)CCOC(=O)C(c1ccccc1)c1ccccc1
outcome [1]: inactive | Potency [2]: inactive

CCN(CC)CCc1nc(-c2ccccc2)no1
outcome [1]: inactive | Potency [2]: inactive

CC1CC(OC(=O)c2ccccc2O)CC(C)(C)C1 (stereo unspecified)
outcome [1]: inactive | Potency [2]: inactive

Cc1ncc(CO)c(CN)c1O
outcome [1]: inactive | Potency [2]: inactive

Cc1ccc(S(=O)(=O)NC(=O)NC2CCCCCCC2)cc1
outcome [1]: inactive | Potency [2]: inactive

CCCCCCCC(=O)OCC(O)CO (stereo unspecified)
outcome [1]: inactive | Potency [2]: inactive

NS(=O)(=O)c1ccc(NC(=O)CCC(=O)O)cc1
outcome [1]: inactive | Potency [2]: inactive

O=C(CN1CCNCC1)NC1CCCCC1
outcome [1]: inactive | Potency [2]: inactive

O=C(O)Cc1cn(-c2ccccc2)nc1-c1ccc(Cl)cc1
outcome [1]: inactive | Potency [2]: inactive

CC1CCN(CCCC(=O)c2ccc(F)cc2)CC1
outcome [1]: inactive | Potency [2]: inactive

COc1ccc(NS(=O)(=O)c2ccc(N)cc2)nn1
outcome [1]: inactive | Potency [2]: inactive

Cc1onc(-c2ccccc2)c1-c1ccc(S(N)(=O)=O)cc1
outcome [1]: inactive | Potency [2]: inactive

CC(C)c1cc2c(cc1S(=O)(=O)O)[C@@]1(C)CCC[C@@](C)(C(=O)O)[C@@H]1CC2
outcome [1]: inactive | Potency [2]: inactive

Cc1cccc(C)c1NC(=O)CC12CCCN1CCC2
outcome [1]: inactive | Potency [2]: inactive

CN/C(=C\[N+](=O)[O-])NCCSCc1csc(CN(C)C)n1
outcome [1]: inactive | Potency [2]: inactive

Cc1ccc(S(=O)(=O)NC(=O)NC2CCCCC2)cc1
outcome [1]: inactive | Potency [2]: inactive

COc1ccc(C(=O)NCc2ccc(OCCN(C)C)cc2)cc1OC
outcome [1]: inactive | Potency [2]: inactive

Cc1c(NC(C)C)c(=O)n(-c2ccccc2)n1C
outcome [1]: inactive | Potency [2]: inactive

COC(=O)c1ccccc1C(=O)c1ccc(OCCN2CCCCC2)cc1
outcome [1]: inactive | Potency [2]: inactive

CCN1CC(CCN2CCOCC2)C(c2ccccc2)(c2ccccc2)C1=O (stereo unspecified)
outcome [1]: inactive | Potency [2]: inactive

O=C(NCN1CCOCC1)c1cnccn1
outcome [1]: inactive | Potency [2]: inactive

CCOC(=O)[C@H](CCc1ccccc1)N[C@@H](C)C(=O)N1CCC[C@H]1C(=O)O
outcome [1]: inactive | Potency [2]: inactive

O=C(O)Cc1ccc(CCNS(=O)(=O)c2ccc(Cl)cc2)cc1
outcome [1]: inactive | Potency [2]: inactive

CCCCCC(C)N (stereo unspecified)
outcome [1]: inactive | Potency [2]: inactive

O=c1[nH]c(=O)c2ccccc2o1
outcome [1]: inactive | Potency [2]: inactive

CC(=O)Oc1cccc(C)c1
outcome [1]: inactive | Potency [2]: inactive

CNc1c2c(nn1C)CCCC2
outcome [1]: inactive | Potency [2]: inactive

CC(=O)Nc1ccc(OCCOCCOc2ccc(NC(C)=O)cc2)cc1
outcome [1]: inactive | Potency [2]: inactive

NCc1ccc(S(N)(=O)=O)cc1
outcome [1]: inactive | Potency [2]: inactive

O=C(O)c1ccc(OCCCOc2ccc(C(=O)O)cc2)cc1
outcome [1]: inactive | Potency [2]: inactive

CC(CN(C)C)C(C)(O)Cc1ccc(Cl)cc1 (stereo unspecified)
outcome [1]: inactive | Potency [2]: inactive

O=C1c2cccc(O)c2C(=O)c2c(O)cccc21
outcome [1]: inactive | Potency [2]: inactive

Nc1ncnc(Nc2ccccc2)n1
outcome [1]: inactive | Potency [2]: inactive

C=CCNC(N)=S
outcome [1]: inactive | Potency [2]: inactive

CN1CCN(C(=O)C2CCCCC2)CC1
outcome [1]: inactive | Potency [2]: inactive

CC(=O)OCC(COC(C)=O)OC(C)=O
outcome [1]: inactive | Potency [2]: inactive

CCCCCCCCCCCCCCCCCCO
outcome [1]: inactive | Potency [2]: inactive | outcome [3]: inactive | outcome [4]: inactive

Nc1c2c(nc3c1CCC3)CCCC2
outcome [1]: inactive | Potency [2]: inactive

C[C@@H](N)C(=O)O
outcome [1]: inactive | Potency [2]: inactive | outcome [5]: inactive

OCC(O)CS (stereo unspecified)
outcome [1]: inactive | Potency [2]: inactive

CCCCCCCC(=O)OCC(COC(=O)CCCCCCC)OC(=O)CCCCCCC
outcome [1]: inactive | Potency [2]: inactive | outcome [3]: inactive | outcome [4]: inactive

NC(=O)c1ccc([N+](=O)[O-])cc1Cl
outcome [1]: inactive | Potency [2]: inactive

C[C@H]1COc2c(C3(N)CC3)c(F)cc3c(=O)c(C(=O)O)cn1c23
outcome [1]: inactive | Potency [2]: inactive

Cc1cc(=O)[nH]c(=S)[nH]1
outcome [1]: inactive | Potency [2]: inactive | outcome [3]: inactive | outcome [4]: inactive

CCN(CC)C(=O)c1cccc(C)c1
outcome [1]: inactive | Potency [2]: inactive | outcome [3]: inactive | outcome [4]: inactive

CC(C)C[C@@H](N)C(=O)O
outcome [1]: inactive | Potency [2]: inactive

CC(=O)Nc1ccccc1
outcome [1]: inactive | Potency [2]: inactive | outcome [3]: inactive | outcome [4]: inactive
